Source: the supplement of paper PMC9694430
Structures can show the parent of a compound that is named as a salt.

How the values were obtained:
Assay in all cases: thermal shift delta Tm vs DMSO control; higher = stronger stabilization (binding)
Details in all cases: 12.5 µM; protein concentration 2 µM
LOC_OS02G45750-cb003 = system: LOC_OS02G45750-cb003
Summary of the method: (§1)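 Heating from 25°C to 95°C at 0.05°C/s, fluorescence was recorded for 19.5 μl wells of 2 μM E. coli-expressed, purified rice kinase domain in 100 mM potassium phosphate pH 7.5, 150 mM NaCl, 10% glycerol and 5 × SYPRO Orange with compound in DMSO. Boltzmann fits gave melting temperatures for this differential scanning fluorimetry assay. The shift reported is the mean of three replicates against the DMSO-only protein.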

LOC_OS02G54510-cb004 = system: LOC_OS02G54510-cb004
Summary of the method: as §1

LOC_OS03G04050-cb001 = system: LOC_OS03G04050-cb001
Summary of the method: as §1

LOC_OS03G12390-cb001 = system: LOC_OS03G12390-cb001
Summary of the method: as §1

LOC_OS03G27990-cb004 = system: LOC_OS03G27990-cb004
Summary of the method: as §1

LOC_OS03G50450-cb001 = system: LOC_OS03G50450-cb001
Summary of the method: as §1

LOC_OS03G50810-cb003 = system: LOC_OS03G50810-cb003
Summary of the method: as §1

LOC_OS04G35114-cb001 = system: LOC_OS04G35114-cb001
Summary of the method: as §1

LOC_OS04G38480-cb003 = system: T1, LOC_OS04G38480-cb003
T1 sequence (whole entry): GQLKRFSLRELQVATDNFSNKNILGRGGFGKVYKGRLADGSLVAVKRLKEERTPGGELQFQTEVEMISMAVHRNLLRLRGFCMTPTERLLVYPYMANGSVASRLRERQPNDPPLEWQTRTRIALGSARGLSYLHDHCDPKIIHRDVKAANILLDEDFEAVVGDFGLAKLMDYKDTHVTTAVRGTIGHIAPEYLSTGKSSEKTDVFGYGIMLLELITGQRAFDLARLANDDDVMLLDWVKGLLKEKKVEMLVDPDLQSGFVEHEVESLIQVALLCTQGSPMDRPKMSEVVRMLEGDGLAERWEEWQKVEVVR
Summary of the method: as §1

LOC_OS04G41100-cb001 = system: T2, LOC_OS04G41100-cb001
T2 sequence (whole entry): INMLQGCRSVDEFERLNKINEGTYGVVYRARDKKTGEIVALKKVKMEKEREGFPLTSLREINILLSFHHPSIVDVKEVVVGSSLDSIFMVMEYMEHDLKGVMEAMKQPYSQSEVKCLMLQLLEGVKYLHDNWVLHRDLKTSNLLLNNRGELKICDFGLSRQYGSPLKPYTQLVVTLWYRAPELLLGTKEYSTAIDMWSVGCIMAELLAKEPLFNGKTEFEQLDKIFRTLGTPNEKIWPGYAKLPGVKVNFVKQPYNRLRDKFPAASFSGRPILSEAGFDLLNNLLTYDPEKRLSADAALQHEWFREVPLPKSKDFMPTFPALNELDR
Summary of the method: as §1
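Note: purified Escherichia coli-expressed rice kinase domain construct.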

SMILES	thermal shift delta Tm (LOC_OS02G45750-cb003) [°C]	thermal shift delta Tm (LOC_OS02G54510-cb004) [°C]	thermal shift delta Tm (LOC_OS03G04050-cb001) [°C]	thermal shift delta Tm (LOC_OS03G12390-cb001) [°C]	thermal shift delta Tm (LOC_OS03G27990-cb004) [°C]	thermal shift delta Tm (LOC_OS03G50450-cb001) [°C]	thermal shift delta Tm (LOC_OS03G50810-cb003) [°C]	thermal shift delta Tm (LOC_OS04G35114-cb001) [°C]	thermal shift delta Tm (LOC_OS04G38480-cb003) [°C]	thermal shift delta Tm (LOC_OS04G41100-cb001) [°C]
CCCS(=O)(=O)Nc1ccc(F)c(C(=O)c2c[nH]c3ncc(Cl)cc23)c1F	1.97	1.14	0.77	0.99	0.46	0.97	0.43	1.85	0.12	0.83
C=CC(=O)N1CCC(Oc2cc3c(Nc4ccc(Cl)c(Cl)c4F)ncnc3cc2OC)CC1 [Poziotinib (HM781-36B)]	2.04	1.05	0	3.61	0.49	1.57	0.16	4.23	1.12	0.18
CCc1nc(-c2cccc(C)c2)c(-c2ccnc(NC(=O)c3ccccc3)c2)s1	0.74	-0.41	0.27	0.6	0.28	0.06	0.03	1.27	0.74	0.61
CC(C)CC(=O)Nc1n[nH]c2c1CN(C(=O)C1CCN(C)CC1)C2(C)C	0.62	0.36	0.36	0.64	0.15	0.29	1.12	0.47	0.59	3.27
Cn1cnc2c(F)c(Nc3ccc(Br)cc3F)c(C(=O)NOCCO)cc21	0.6	0.05	0.71	0.19	0.4	0.43	0.44	0	1.48	0.46
NC(=O)c1ccc2nc(-c3ccc(Oc4ccc(Cl)cc4)cc3)[nH]c2c1 [Chk2 Inhibitor II (BML-277)]	-1.27	-0.11	0.47	0.95	0.3	0.23	0.22	0.43	0.19	-0.49
CN1CCN(C2CCN(C(=O)Nc3cc(Oc4ccc(NC(=O)C5(C(=O)Nc6ccc(F)cc6)CC5)c(F)c4)ccn3)CC2)CC1 [Golvatinib (E7050)]	0.4	-0.38	0.26	0.04	0.36	0.52	0.33	0.27	1.71	1.78
O=C1CCc2c(Oc3ccc4c(c3)[C@@H]3[C@H](O4)[C@H]3c3nc4cc(C(F)(F)F)ccc4[nH]3)ccnc2N1 [Lifirafenib (BGB-283)]	2.06	5.22	0.52	0.76	0.6	0.51	0.57	0.81	3.35	0.63
Nc1cccc(-c2cc3c(Oc4cccc(O)c4)ncnc3[nH]2)c1	5.52	1.7	0.45	5.94	3.84	0.38	1.5	4.56	2.16	1.12
Cn1sc(=O)n(Cc2ccccc2)c1=O	-1.04	-2	-0.78	-3.39	-9.72	-0.11	-3.78	0.63	1.35	0.43
CSc1cccc(Nc2ncc3cc(-c4c(Cl)cccc4Cl)c(=O)n(C)c3n2)c1	1.81	1.36	0.46	0.1	0.26	0.49	0.58	2.51	1.67	0.59
CC[C@@](C)(Nc1ccnc(-c2c[nH]c3ncccc23)n1)C(=O)NCC(F)(F)F [Decernotinib (VX-509)]	1.82	0.32	0.47	0.52	0.33	0.54	1.35	1.32	3.52	0.25
COc1cc(N2CCN(C)CC2)ccc1Nc1nccc(-c2cn(C)c3cnccc23)n1	2.73	0.02	0.3	9.57	0.05	-0.05	1.79	4.35	1.32	0.51
CN(C)C[C@@H]1CCn2cc(c3ccccc32)C2=C(C(=O)NC2=O)c2cn(c3ccccc23)CCO1	-0.25	0.16	0.36	0.08	0.5	-0.45	1.85	6.19	2.42	0.73
CC#CC(=O)N1CC[C@@H](n2c(=O)n(-c3ccc(Oc4ccccc4)cc3)c3c(N)ncnc32)C1 [ONO-4059 (GS-4059) hydrochloride]	0.78	0.65	0.51	-0.67	0.44	0.4	0.3	0.12	0.62	0.03
CCNC(=O)Nc1ccc(-c2nc3c(c(N4CCOC[C@@H]4C)n2)CCN(C2COC2)C3)cc1	1.07	0.26	0.61	-0.06	0.78	0.68	0.23	0.56	-0.03	0.46
Cc1ccc(NC(=O)c2ccc(CN3CC[C@H](N(C)C)C3)c(C(F)(F)F)c2)cc1Nc1nccc(-c2cncnc2)n1 [Bafetinib (INNO-406)]	0.37	3.32	0.29	0.16	0.43	0.25	0.34	0.18	0.66	0.35
CN(C)S(=O)(=O)c1ccc2c(c1)/C(=C/c1cc3c([nH]1)CCCC3)C(=O)N2	0	1.15	0.65	0.26	0.61	0.97	0	0	6.35	0.43
O=C(NCCCNc1nc(Nc2cccc(NC(=O)N3CCCC3)c2)ncc1I)c1cccs1	14.3	1.24	0.97	7.32	0.57	6.67	6.52	7.01	3.4	2.91
C[C@@H]1COCCN1c1cc(=O)n2c(n1)N(Cc1cncc(Cl)c1)[C@H](C(F)(F)F)CC2	0.59	0.31	0.37	0.19	0.22	0.04	0.46	0.41	1.55	0.39
